For test [1], the target named is Bile acid receptor (Homo sapiens) (UniProt Q96RI1). Put plainly: qHTS assay to identify small molecule agonists of the farnesoid-X-receptor (FXR) signaling pathway (AID 743220; active means well fitted activation curve with a large enough effect in the signal ratio in the repeat runs, not every such curve was filed as active; the % refers to the signal ratio; further: on the % scale 0 is the no-effect control and ±100 the full control effect). An outline of the steps: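 Beta-lactamase reporter under UAS control in GeneBLAzer FXR HEK 293T cells (5000/well) measured with LiveBLAzer FRET substrate after 2 h at room temperature. Compound exposure lasted 16 h at 37C.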
For orientation: qHTS replaces the single test concentration by a dilution series.

The target of test [2] is Vitamin D3 receptor (Homo sapiens) (UniProt P11473). Put plainly: qHTS assay to identify small molecule agonists of the vitamin D receptor (VDR) signaling pathway (AID 743222; calls by dose curve; further: on the % scale 0 is the no-effect control and ±100 the full control effect). The method in brief: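 VDR-bla cells, 2,000/well; 4 h preincubation 37C; cpd (DMSO) 16 h; LiveBLAzer B/G substrate 2 h RT; fluorescence intensity read.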
Test [3] is described as follows: qHTS assay to identify small molecule antagonists of the farnesoid-X-receptor (FXR) signaling pathway - cell viability counter screen (AID 743221; active means well fitted cell-killing curve with a large enough effect in the repeat runs, not every such curve was filed as active; further: potency means the concentration at half of the fitted maximal effect; nearly all actives have a fitted effect of over 50% in size). The method in brief:
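Cytotoxicity counter screen run in the FXR-bla reporter wells: HEK 293T cells exposed to compound with 50 uM (final) chenodeoxycholic acid for 16 h, 37 C, then viability measured by CellTiter-Glo luminescence after 30 min, room temperature.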

Test [4] can be described thus: qHTS assay to identify small molecule agonists of the vitamin D receptor (VDR) signaling pathway - cell viability counter screen (AID 743224). Further: potency means the concentration at half of the fitted maximal effect; nearly all actives have a fitted effect of over 50% in size. An outline of the steps:
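Luminescence from CellTiter-Glo, read after 30 min at room temperature, reports viability of VDR-bla cells treated with compounds for 16 h at 37C in the wells used for the beta-lactamase FRET read.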

Test [5] is described as follows: qHTS assay to identify small molecule antagonists of the retinoid-related orphan receptor gamma (ROR-gamma) signaling pathway - cell viability counter screen (AID 1159520). Further: on the % scale 0 is the no-effect control and ±100 the full control effect; nearly all actives have a fitted effect of over 50% in size. An outline of the steps: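 Tet-on ROR gamma CHO cells (1,000/well) were plated 4 hr, given compounds in DMSO for 2 hr at 37 C, then induced with 1 uM final doxycycline for 16 hr. Viability was read as ATP by CellTiter-Glo luminescence after 30 min.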

Test [6] deals with Nuclear receptor ROR-gamma (Homo sapiens) (UniProt P51449). Put plainly: qHTS assay to identify small molecule antagonists of the retinoid-related orphan receptor gamma (ROR-gamma) signaling pathway (AID 1159521; further: top concentration of the series differs between compounds; on the % scale 0 is the no-effect control and ±100 the full control effect; nearly all actives have a fitted effect of over 50% in size). The method in brief: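 Antagonist read-out: drop in luminescence (ONE-Glo) from an RORE-LUC reporter in CHO cells with doxycycline-inducible ROR-gamma; 2 hr compound pretreatment, 1 uM doxycycline, 16 hr incubation at 37 C.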

Test [7] in a line: qHTS assay to identify small molecule agonists of the AP-1 signaling pathway - cell viability counter screen (AID 1159525; calls by dose curve; further: nearly all actives have a fitted effect of over 55% in size). The method in brief:
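ME-180 AP-1-bla, 2500 cells/well, Opti-MEM + 0.5% dialyzed FBS; overnight 37 °C; cpd 15-pt titration, 5 h 37 °C; CellTiter-Glo 30 min RT; luminescence read; normalised to TOAB and DMSO controls.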

Test [8] is described as follows: qHTS assay to identify small molecule agonists of the AP-1 signaling pathway (AID 1159526; calls by dose curve; further: on the % scale 0 is the no-effect control and ±100 the full control effect).
Test [9] deals with Retinoic acid receptor RXR-alpha (Homo sapiens) (UniProt P19793). Kind of test: qHTS assay to identify small molecule agonists of the RXR signaling pathway (AID 1159527; calls by dose curve; further: on the % scale 0 is the no-effect control and ±100 the full control effect; nearly all actives have a fitted effect of over 35% in size). An outline of the steps:
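Agonist-mode beta-lactamase reporter assay: HEK 293T RXR-alpha-UAS-bla cells treated 16 hr at 37 C with compounds, 9-cis retinoic acid as positive control. LiveBLAzer FRET substrate, 405 nm excitation, 460/530 nm emission.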

A short description of test [10]: qHTS assay to identify small molecule agonists of the RXR signaling pathway - cell viability counter screen (AID 1159529). The method in brief:
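CellTiter-Glo luminescence gave viability in the wells also read for beta-lactamase. Cells (RXR-alpha-UAS-bla HEK 293T, 2% charcoal-stripped FBS medium) had 5 hr plating, then 16 hr compound exposure at 37 C; tetraoctyl ammonium bromide served as positive control.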

Inconclusive results are not listed. A number with no mark means an inactive call. Calls of active or inactive are those of the source. Unless noted, the call rests on the fitted dose curve; in most records, active means well fitted curve in the direction sought with a large enough effect in the repeat runs; inconclusive means weak or mixed curves; inactive means no such curve, though single readings can be large; an effect the other way counts as inactive or inconclusive.

Chain of Retinoic acid receptor RXR-alpha (Homo sapiens) (P19793 whole entry, looked up): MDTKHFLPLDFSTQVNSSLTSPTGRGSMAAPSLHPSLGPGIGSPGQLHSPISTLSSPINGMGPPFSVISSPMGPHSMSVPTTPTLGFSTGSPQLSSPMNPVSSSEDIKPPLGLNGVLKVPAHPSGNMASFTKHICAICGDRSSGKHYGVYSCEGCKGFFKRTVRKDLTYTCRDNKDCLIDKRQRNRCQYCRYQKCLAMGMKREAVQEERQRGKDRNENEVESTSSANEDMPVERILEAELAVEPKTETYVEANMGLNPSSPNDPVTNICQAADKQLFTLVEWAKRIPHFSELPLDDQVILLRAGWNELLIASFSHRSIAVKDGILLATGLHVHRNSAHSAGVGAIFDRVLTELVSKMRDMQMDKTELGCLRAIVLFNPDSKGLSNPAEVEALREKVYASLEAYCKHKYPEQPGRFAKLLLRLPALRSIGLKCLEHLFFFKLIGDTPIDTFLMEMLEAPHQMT
Chain of Vitamin D3 receptor (Homo sapiens) (P11473 whole entry, looked up): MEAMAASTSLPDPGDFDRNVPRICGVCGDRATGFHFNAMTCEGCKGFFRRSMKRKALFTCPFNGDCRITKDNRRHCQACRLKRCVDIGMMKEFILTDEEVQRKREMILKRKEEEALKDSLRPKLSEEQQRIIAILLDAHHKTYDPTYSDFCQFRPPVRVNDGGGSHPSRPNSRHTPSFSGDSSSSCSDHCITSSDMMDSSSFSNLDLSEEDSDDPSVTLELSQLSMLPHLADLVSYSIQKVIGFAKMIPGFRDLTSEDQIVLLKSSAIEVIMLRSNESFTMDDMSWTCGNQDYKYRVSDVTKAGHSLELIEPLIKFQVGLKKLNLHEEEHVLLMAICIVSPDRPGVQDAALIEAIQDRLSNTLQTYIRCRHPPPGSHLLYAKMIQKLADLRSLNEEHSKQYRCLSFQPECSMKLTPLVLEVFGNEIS
Chain of Bile acid receptor (Homo sapiens) (Q96RI1 whole entry, looked up): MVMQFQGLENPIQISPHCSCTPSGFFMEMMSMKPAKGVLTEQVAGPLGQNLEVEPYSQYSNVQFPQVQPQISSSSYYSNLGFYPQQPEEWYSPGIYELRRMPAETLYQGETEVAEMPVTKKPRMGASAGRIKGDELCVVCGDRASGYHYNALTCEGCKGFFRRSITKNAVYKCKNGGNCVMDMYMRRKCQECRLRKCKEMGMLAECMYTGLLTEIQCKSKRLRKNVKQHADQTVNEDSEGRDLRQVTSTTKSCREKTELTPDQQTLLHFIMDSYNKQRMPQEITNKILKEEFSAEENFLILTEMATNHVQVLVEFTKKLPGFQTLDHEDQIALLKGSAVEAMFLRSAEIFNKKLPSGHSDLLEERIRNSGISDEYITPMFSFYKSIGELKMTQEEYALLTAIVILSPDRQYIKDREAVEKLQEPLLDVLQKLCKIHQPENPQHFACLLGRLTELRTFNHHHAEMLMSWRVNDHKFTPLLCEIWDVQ

With `COc1ccccc1OCCNCC(O)COc1cccc2[nH]c3ccccc3c12` (stereo not given), the Potency result in [1] and in [2] was “inactive” in each case.

Take `Cc1c(-c2ccc(O)cc2)n(Cc2ccc(OCCN3CCCCCC3)cc2)c2ccc(O)cc12`: the Potency in [3] was 29.8 µM (active).

For `CCCCCCCCCCCCN(CCO)CCO`, in [4], the Potency is 30.8 µM (active).

On to `CC(=O)O[C@@H]1C[C@@H]2CC[C@@]1(C)C2(C)C`, for which the Potency result in [5], in test [6], in test [7], in test [8], in test [9] and in test [10] was “inactive” throughout.

Regarding `Cc1ccc(O)cn1`, the Potency result in test [5], in test [6], in test [7], in test [8] and in test [10] was “inactive” in each case.

For the compound `CCCCCCCC(OC)OC`, the Potency result in test [5], in test [6], in test [7], in test [8], in test [9] and in [10] was “inactive” in each case.

As for `CCCCCCCCCCc1ccccc1`, the Potency entry in test [5], in test [6], in [7], in [8] and in test [10] was “inactive” each time.

In the case of `CC(C)(C)c1n[nH]c(=O)n(N)c1=O`, the Potency entry in test [5], in test [6], in [7], in [8], in test [9] and in [10] was “inactive” throughout.

With `CC1CCCCC1`, the Potency entry in test [5], in [6], in test [7], in test [8], in test [9] and in test [10] was “inactive” each time.

On to `CC[N+](CC)(CC)Cc1ccccc1`, for which the Potency result in test [5], in test [6], in test [7], in test [8] and in test [10] was “inactive” throughout.

`O=C=NCc1cccc(CN=C=O)c1`: in [5], the activity, negative = cytotoxicity is 5.39% [at 19 µM]. Further, in [6], the activity change, negative = inhibition is -2.4% [at 19 µM]. In [7], the viability change, negative = cytotoxic is -10.1% [at 15.8 µM]. In test [8], the activation was -14% [at 15.8 µM]. The activity change, negative = cytotoxicity in test [10] was -2.82% [at 15.8 µM].

For the compound `Cc1cccc(N(C)C)c1`, the Potency entry in test [5], in test [6], in [7], in test [8], in test [9] and in test [10] was “inactive” each time.

Take `CCOB(OCC)OCC`: the Potency entry in test [5], in [6], in [7], in test [8], in test [9] and in test [10] was “inactive” throughout.

For `Cc1cnccn1`, the Potency entry in [5], in test [6], in test [7], in test [8], in test [9] and in test [10] was “inactive” each time.

Consider `CCC1CCCCC1`, for which the Potency entry in test [5], in [6], in test [7], in [8], in [9] and in [10] was “inactive” in each case.

Turning to `Cc1cccc(C)n1`, the Potency result in test [5], in [6], in test [7], in test [8] and in [10] was “inactive” throughout.

For the compound `OCCC(O)CO` (stereo not given), the Potency result in [5], in test [6], in [7], in test [8], in [9] and in [10] was “inactive” in each case.

As to `Cc1cc(C)c(C=O)c(C)c1`, the Potency result in test [5], in [6], in [7], in [8] and in test [10] was “inactive” throughout.

In the case of `Clc1nc2ccccc2s1`, the Potency result in [5], in [6], in [7], in test [8] and in [10] was “inactive” in each case.

`C/C=C/C(=O)C1=C(C)CCCC1(C)C`: the Potency entry in test [5], in [6], in test [7], in [8] and in [10] was “inactive” throughout.

For `CCCCN(C)C`, the Potency entry in test [5], in test [6], in [7], in test [8], in test [9] and in [10] was “inactive” each time.

Take `O=S(O)O`: the activity, negative = cytotoxicity in test [5] is 14% [at 19 µM]. In test [6], the activity change, negative = inhibition was 7.25% [at 19 µM]. The viability change, negative = cytotoxic in test [7] is 5.55% [at 15.8 µM]. For the same compound, the results for the activation in test [8] and in test [9] were 2.22% [at 15.8 µM] and -2.24% [at 15.8 µM], respectively. In addition, the activity change, negative = cytotoxicity in [10] is -0.924% [at 15.8 µM].

Take `C=CC/C=C/C/C=C/C/C=C/C`: the Potency entry in test [5], in test [6], in [7], in test [8], in [9] and in [10] was “inactive” throughout.

As to `C[Si](C)O[Si](C)C`, the Potency result in test [5], in test [6], in [7], in test [8], in test [9] and in test [10] was “inactive” throughout.

As for `C/C=C/c1ccc(OC)c(OC)c1`, the Potency entry in test [5], in [6], in [7], in test [8] and in test [10] was “inactive” throughout.

As to `CCN(CC)c1cccc(C)c1`, the Potency result in test [5], in [6], in test [7], in test [8], in test [9] and in test [10] was “inactive” each time.

As to `COc1nccnc1CC(C)C`, the Potency result in test [5], in test [6], in test [7], in test [8], in test [9] and in test [10] was “inactive” in each case.

As for `OCCCc1cccnc1`, the Potency entry in test [5], in [6], in test [7], in test [8], in test [9] and in [10] was “inactive” each time.

Turning to `CCO[Si](C)(C)OCC`, the Potency result in [5], in test [6], in test [7], in test [8], in test [9] and in test [10] was “inactive” throughout.

For `CCOCN(C(=O)CS(=O)(=O)O)c1c(C)cccc1CC`, the Potency entry in test [5], in [6], in test [7], in [8], in test [9] and in test [10] was “inactive” each time.

For `CCCCCCCC(=O)OCC`, the Potency result in test [5], in test [6], in test [7], in test [8] and in test [10] was “inactive” each time.

As to `CCCCOCC`, the Potency result in test [5], in test [6], in [7], in test [8], in test [9] and in test [10] was “inactive” in each case.

For `CCC(C)C(=O)OC` (stereo not given), the Potency result in test [5], in test [6], in test [7], in [8], in test [9] and in [10] was “inactive” in each case.

Consider `CC(=O)OC1CCCCC1`, for which the Potency entry in [5], in [6], in test [7], in test [8], in [9] and in test [10] was “inactive” throughout.

Values taken from PubChem BioAssay (Tox21).
